The supplement of paper PMC3334620
Over roughly 33,000 sequences, “E-score (-0.5 to 0.5)” has its median near -0.035; the highest 2% begin near 0.35. The full list was thinned out, with the highest values kept by preference.

Target: T1, Pdr3 (UniProt P33200)
T1 sequence: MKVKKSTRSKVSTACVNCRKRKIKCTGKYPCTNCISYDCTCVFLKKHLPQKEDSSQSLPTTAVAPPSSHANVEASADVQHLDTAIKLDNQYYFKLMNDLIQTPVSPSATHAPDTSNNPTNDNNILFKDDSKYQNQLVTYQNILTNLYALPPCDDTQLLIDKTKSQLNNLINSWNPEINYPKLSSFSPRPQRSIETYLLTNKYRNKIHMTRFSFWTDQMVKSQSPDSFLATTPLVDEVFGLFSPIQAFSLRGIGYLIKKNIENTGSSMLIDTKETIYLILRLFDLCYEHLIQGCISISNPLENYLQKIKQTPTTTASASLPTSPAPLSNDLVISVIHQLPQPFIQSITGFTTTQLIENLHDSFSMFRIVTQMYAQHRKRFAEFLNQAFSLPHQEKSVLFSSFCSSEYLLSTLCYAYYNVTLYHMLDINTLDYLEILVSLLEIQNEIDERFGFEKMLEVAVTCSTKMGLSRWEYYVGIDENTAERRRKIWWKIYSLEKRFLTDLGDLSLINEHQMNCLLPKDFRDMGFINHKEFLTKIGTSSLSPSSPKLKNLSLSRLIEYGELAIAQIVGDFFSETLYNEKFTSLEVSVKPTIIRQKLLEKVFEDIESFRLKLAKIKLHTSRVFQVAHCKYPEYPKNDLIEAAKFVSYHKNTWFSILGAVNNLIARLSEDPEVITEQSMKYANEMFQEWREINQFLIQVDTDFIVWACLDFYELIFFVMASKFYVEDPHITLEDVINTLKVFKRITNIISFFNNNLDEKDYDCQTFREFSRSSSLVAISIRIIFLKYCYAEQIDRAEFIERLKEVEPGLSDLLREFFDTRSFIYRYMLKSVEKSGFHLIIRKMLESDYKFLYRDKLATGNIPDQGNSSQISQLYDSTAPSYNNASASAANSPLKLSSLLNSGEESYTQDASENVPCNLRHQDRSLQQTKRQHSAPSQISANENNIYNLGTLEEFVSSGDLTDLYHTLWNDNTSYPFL
Test: PBM E-score (8-mer binding enrichment) (E-score (-0.5 to 0.5)); higher = stronger / more preferred TF binding
Details: protein concentration: 200 nM; construct: GST-full length
Description: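 Universal 'all 10-mer' protein binding microarrays (Agilent AMADID 015681) probed with GST-tagged S. cerevisiae TFs (full-length or DBD) made by in vitro transcription/translation (PURExpress), about 100-200 nM. Bound TF was detected with fluorescent anti-GST. Each ungapped 8-mer (which stands for itself and its reverse complement) is scored by the PBM enrichment score (E-score), a modified Wilcoxon-Mann-Whitney statistic from -0.5 to +0.5, computed with the Universal PBM Analysis Suite. Scale: above 0.35 generally sequence-specific binding.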

Row | Sequence | PBM E-score
1 | GGGAATGA | 0.219
2 | CTGGAAGC | -0.322
3 | GCGATTCC | 0.34
4 | CTTCCGCC | 0.336
5 | TCCGCCGA | 0.376
6 | TAACCGGA | 0.308
7 | TAGCGGGA | 0.14
8 | CGGCCGGC | 0.371
9 | AGGAATTA | -0.091
10 | CGCGGGGC | 0.304
11 | TATCGGCA | 0.101
12 | ATTTCCTC | 0.154
13 | CCGCGGTC | 0.432
14 | CAAATGGC | -0.156
15 | ACGCTATG | -0.187
16 | CTCGCGAC | 0.0674
17 | ATCCCGCA | 0.21
18 | TCAGTAAA | -0.00839
19 | ACGGCGGA | 0.314
20 | ACGGACGA | 0.304
21 | AGCGGACT | -0.0134
22 | AGTTCAAT | -0.139
23 | ATTGTTCC | 0.378
24 | GGGGGAGA | -0.00585
25 | ACACCGAC | 0.0164

Row | Sequence | PBM E-score
26 | GACCAATA | -0.0553
27 | ATAGCCCG | 0.0917
28 | ATCCGAAG | 0.22
29 | CAGATCTA | -0.337
30 | CCGGGACA | 0.376
31 | AACGGCTT | 0.0106
32 | CGGGCGGA | 0.383
33 | GCGCGCGC | 0.388
34 | GCTCGGAC | 0.297
35 | CCACGGAC | 0.34
36 | AGCTCCCT | -0.178
37 | ATTCCCCG | 0.28
38 | CCGGAAAA | 0.44
39 | CTAACAGA | -0.028
40 | AGGTTCCA | -0.018
41 | AGTTGGTA | -0.111
42 | AAAACCCG | 0.319
43 | CGGAATTC | 0.434
44 | ATGATCTA | 0.0443
45 | CTCCATAA | -0.273
46 | CGGAATAG | 0.418
47 | AGCCGGTA | 0.199
48 | ATTCCTGG | 0.0168
49 | CGTTCGGA | 0.414
50 | CGGTTAAA | 0.0999

Row | Sequence | PBM E-score
51 | CCCGGATC | 0.419
52 | TAGCCGCA | -0.0883
53 | CGCTTCGC | -0.0359
54 | AGCGGACC | 0.175
55 | CAGAAGGC | 0.0006
56 | CTCAGTAC | -0.183
57 | ATCCGGAA | 0.464
58 | GAAACTCC | 0.0961
59 | CGGACGAC | 0.196
60 | AGGCAGGA | -0.149
61 | GTGGTTCA | 0.0321
62 | CCTCGGCC | 0.251
63 | ATGACCCA | -0.0734
64 | CTTCGGAC | 0.283
65 | GGTCGGCA | -0.00943
66 | ACTCCGAC | 0.255
67 | AGATCCCT | -0.142
68 | CCGGCTTC | 0.322
69 | ACCCATGC | -0.0401
70 | CATGCCGC | 0.345
71 | TATCCGGA | 0.446
72 | GAATCTCC | 0.225
73 | CAATCCGA | 0.271
74 | CTCCGGAG | 0.476
75 | CTGTTCTC | -0.0802

Row | Sequence | PBM E-score
76 | CATCGGAA | 0.422
77 | AATTCCCG | 0.298
78 | ATGCTACA | -0.24
79 | GCGGAACA | 0.474
80 | GGCTGTTA | 0.0369
81 | AATCTCTG | -0.185
82 | AATTTGCT | -0.114
83 | AGCTTCCG | 0.416
84 | CTGCCGGC | 0.339
85 | CCCGGAAC | 0.467
86 | AGCCCGGA | 0.355
87 | GGCGGAAA | 0.361
88 | ATAACGGA | 0.386
89 | AACGGTAT | -0.0131
90 | ATCTGCTA | -0.241
91 | ACAACTTC | 0.167
92 | CTTCGCGC | 0.274
93 | ACTTTCCG | 0.417
94 | AGGAATGC | -0.0575
95 | ACGGTGCC | 0.0198
96 | ACGCTGGG | -0.0598
97 | GGATCGGA | 0.359
98 | CCACTCTA | -0.0753
99 | CAGAACGC | 0.0429
100 | CCCCAACA | -0.274

Row | Sequence | PBM E-score
101 | GTGCGGGA | 0.252
102 | ACCTCAAG | -0.0979
103 | CTGAAGTC | 0.0005
104 | ATTTCCGC | 0.413
105 | CCCCGGGC | 0.33
106 | GGGACGGA | 0.33
107 | ACCGGACA | 0.206
108 | CGCCGGAA | 0.45
109 | ATGCAAGC | -0.0447
110 | GACTCGGA | 0.39
111 | GACTAACC | -0.2
112 | CGGACTCA | 0.31
113 | GGACGGTA | 0.118
114 | CTTGACTA | -0.119
115 | ATCTGGCA | -0.111
116 | CCTTGACA | -0.209
117 | AGAACCGA | 0.0498
118 | TCAGGAAA | -0.128
119 | GCGGATTA | 0.204
120 | CCGGAACG | 0.475
121 | GCGGAGTA | 0.245
122 | CTATCTAA | 0.00128
123 | CGCCTCAC | 0.152
124 | AAACATGT | 0.00604
125 | CTGCTCGA | -0.176

Row | Sequence | PBM E-score
126 | CTTCTGGA | -0.0291
127 | ATATCGAT | 0.104
128 | CCGCGCGG | 0.473
129 | GTAGCGTA | -0.0161
130 | ACGTCAAG | -0.311
131 | CACTCAAC | -0.0691
132 | AGTTCCCA | 0.16
133 | ACCCCGGG | 0.376
134 | GGAACTAA | 0.296
135 | AACGCGGA | 0.358
136 | ACGCCGGG | 0.251
137 | ACCCTCCC | 0.299
138 | AACTTCCG | 0.388
139 | GTTCGGCA | 0.054
140 | CAGGAAAA | 0.0238
141 | ATCCGTGA | 0.306
142 | CACCATAA | -0.109
143 | ACCCCGTG | 0.181
144 | GGGAAGGA | -0.00585
145 | ACGGAAAG | 0.44
146 | ATAGGAGA | -0.363
147 | CCGAGCAC | 0.122
148 | TCAATAGA | -0.262
149 | ACACCTCT | -0.0108
150 | CGAACTCG | 0.17

Row | Sequence | PBM E-score
151 | CGGCTTGC | 0.197
152 | GATTTCCC | 0.143
153 | GGAATGTA | 0.339
154 | ATGTTATC | 0.0774
155 | ACGAGGCA | -0.211
156 | GCACCGTA | 0.067
157 | CAGGTAAA | -0.0305
158 | ATCCGCAG | 0.316
159 | TGGAATAA | -0.00691
160 | CTCCCCGA | 0.053
161 | CCGCGGTA | 0.473
162 | CGGAACGC | 0.466
163 | ACCCGGTA | 0.215
164 | GCCGTCAA | -0.048
165 | CGGCCGGA | 0.396
166 | ACCAGGCG | -0.0145
167 | ACATGCGT | -0.265
168 | CTCTCGGA | 0.358
169 | AGGGACCG | -0.128
170 | AATTTGTG | 0.159
171 | CCGGGCCC | 0.345
172 | AGGGGAAC | -0.0871
